Experimental findings from PubChem BioAssay AID686978 (National Center for Advancing Translational Sciences (NCATS), 2013) are described below.

“And” between values parts separate entries of the source, which are not always exact repeats. Equal entries are not always repeated. Screen size: about 420,000 compounds; about 64,000 (15%) were called active. Inconclusive results (about 27%) are left out. The call rests on the fitted dose curve; in most records, active means well fitted inhibition curve with a large enough effect; inconclusive means small, poorly fitted or top-dose-only effect; inactive means flat fitted curve, though single readings scatter. A selection follows. Where a call stands in place of a potency, no number is given.
Potency means the concentration at half of the fitted maximal effect.

The assay can be described thus: qHTS for Inhibitors of human tyrosyl-DNA phosphodiesterase 1 (TDP1): qHTS in cells in absence of CPT. Further: nearly all actives have a fitted effect of over 55% in size. The following applies: DT40 Tdp1-/- hTDP1 cells, no CPT, ATP luminescence, 48 h; activity change, negative = growth inhibition: at 46.2 µM (top of the series). Put shortly:
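Cells were dispensed at 400 per well, compounds added by pin tool, plates incubated ≥48 hr at 37 °C, then CellTiter-Glo added for 30 min at room temperature before luminescence reading. Line: DT40 Tdp1-/- complemented with hTDP1; camptothecin omitted.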
Consider `CCc1ccc(-n2nc(C)c3c(C)cc(=O)n(CC(=O)Nc4ccc(F)cc4C)c32)cc1`, for which the Potency result is “inactive”.
Then `CC1(C)O[C@@H]2[C@H](O1)[C@@H](CO)O[C@H]2n1c(N2CCCCC2)nc2c(N)ncnc21`, with “inactive”; and `O=C(Cn1nnc(-c2ccccc2)n1)NCc1ccc2c(c1)OCO2`, with “inactive”.
With `CCc1cnc2c(c1SCC(=O)N1CCC(C)CC1)c(=O)n(C)c(=O)n2C`, the Potency is 20.6 µM (active).
Consider `CC(=O)NC(CC(=O)Nc1cccc(S(=O)(=O)N2CCCC2)c1)c1ccccc1` (centres undefined), for which the Potency entry was “inactive”.
Then `Cc1cc(=O)n2nc(N3CCCC(C(=O)NCc4ccc(Cl)cc4)C3)sc2n1` (centres undefined), with “inactive”.
The same measure for `O=C(N/N=C/c1ccc(O)c(O)c1)C1c2ccccc2Oc2ccccc21`: 25.9 µM (active).
`CSc1cccc(NC(=O)CSc2ccccc2)c1`: the Potency result was “inactive”.
Then `CCc1ccccc1N1C(=O)CN(S(=O)(=O)CC)CC1(C)C(=O)NC1CCCCC1` (centres undefined), with “inactive”; and `CCCS(=O)(=O)C(=C1Nc2ccccc2N1)S(=O)(=O)CCC`, with “inactive”.
Then `O=C(COC(=O)c1cccnc1Cl)Nc1ccc(S(=O)(=O)N2CCOCC2)cc1`, with “inactive”; and `O=C(NNS(=O)(=O)c1ccc(F)cc1)c1cnccn1`, with “inactive”; and `O=C(NCCc1ccccc1)c1cnc2sc(N3CCCC3)nn2c1=O`, with 20.6 µM (active).
The same measure for `CCCN(CC1CC1)C(=O)COC(=O)c1ccc(C)cc1O`: “inactive”.
Turning to `Cc1cccc(NC(=O)c2ccc3nsnc3c2)c1C`, the Potency entry was “inactive”.
The same measure for `Cc1ccc(C(=O)N(CN2CCCC2=O)c2ccc(F)cc2)cc1`: “inactive”.
In the case of `Cc1nnnn1/C(=C\c1ccccc1)C(=O)OCC(=O)N1CC2(C)CC1CC(C)(C)C2` (centres undefined), the Potency is 14.6 µM (active).
Consider `CCCCCc1ccc(-c2cn(Cc3ccc4ccccc4c3)nn2)cc1`, for which the Potency result is “inactive”.
The same measure for `O=C(Cn1nc(C(=O)O)c2ccccc2c1=O)Nc1ccc(F)cc1`: “inactive”; for `O=C(NC1CCCCC1)c1ccc(Cn2c(SCc3ccccc3)nc3cccnc32)cc1`: “inactive”.
Then `COc1ccc(OCC(=O)N2CCN(C(=O)c3cccs3)CC2)cc1`, with “inactive”.
The same measure for `Cc1ccc(S(=O)(=O)CC(=O)NC(C)c2ccccc2)cc1` (centres undefined): “inactive”.
Consider `Cc1ccc(Cl)cc1NC(=O)C1CCCN(c2cnccn2)C1` (centres undefined), for which the Potency entry is “inactive”.
The same measure for `O=S(=O)(NCc1ccco1)c1cnc(Cl)c(Cl)c1`: “inactive”.
The same measure for `COc1ccc2c(c1)C(C)=CC(C)(C)N2C(=O)CNCc1ccc2c(c1)OCO2`: 20.6 µM (active); for `CCOc1ccc(/C=C(\C#N)c2nc3ccccc3c(=O)[nH]2)cc1OC`: “inactive”.
Then `CCOc1ccc2cc(C#N)c(SCC(=O)OC)nc2c1`, with “inactive”; and `C/C(=N\NS(=O)(=O)c1ccc(Br)cc1)c1cccs1`, with “inactive”.
Regarding `COc1cc(OC)cc(C(=O)NCCc2csc3nc(-c4ccccc4F)nn23)c1`, the Potency result is “inactive”.
The same measure for `NS(=O)(=O)c1ccc(CCNC(=O)NC2CCCCC2)cc1`: “inactive”; for `O=c1c(-c2ccc(Cl)cc2)[n+]([O-])c2ccccc2n1OCc1nc2ccccc2[nH]1`: “inactive”; for `CS(=O)c1ccc(/C=C2\C=Cc3ccccc32)cc1` (centres undefined): 20 µM (active).
As to `CCC(=O)N(Cc1ccccc1)c1ccccn1`, the Potency result was “inactive”.
The same measure for `Cc1cccc(Oc2c([N+](=O)[O-])c(=O)n(C)c3ccccc23)c1`: “inactive”; for `O=C(NCC(=O)N(c1ccccc1)C(C(=O)NCC1CCCO1)c1ccccc1)c1cccs1` (centres undefined): “inactive”.
The same measure for `CCOC(=O)CSc1nccc(N(C)C)c1C#N`: “inactive”; for `Cc1ccc(C)c(C(C)NC(=O)C2CCCO2)c1` (centres undefined): “inactive”; for `CN(C)CCCOc1ccc(-c2ccc3nccn3c2)cn1`: “inactive”.
Regarding `O=C(Nc1cccc2c1CCCC2)c1ccc(F)cc1`, the Potency entry was “inactive”.
The same measure for `CCOC(=O)[C@H](CCc1ccccc1)N[C@@H](C)C(=O)N1CC2(C[C@H]1C(=O)O)SCCS2`: “inactive”; for `CCCCNC(=O)c1onc(CSc2cccc(OC)c2)c1C(=O)O`: “inactive”; for `COc1cc(C(=O)NC2CCN(Cc3ccccc3)CC2)cc(Cl)c1OC(C)C`: 20.6 µM (active).
As to `CC(C)(C)n1nnnc1C(c1ccccc1F)N1CCN(C(=O)c2ccco2)CC1` (centres undefined), the Potency result is “inactive”.
The same measure for `Cc1ccc(C)n1-c1ccncc1`: “inactive”.
Then `COc1ccc(CCNC(=O)Cn2c(=O)n(-c3ccccc3)c(=O)c3c(C)c(C)sc32)cc1OC`, with “inactive”; and `CCOc1ccc(CCNC(=O)COC(=O)C2CCN(S(=O)(=O)c3ccccc3)CC2)cc1OCC`, with “inactive”; and `CSc1ccc(CCNC(=O)CS(=O)(=O)Cc2nc(-c3ccccc3F)oc2C)cc1`, with “inactive”.
The same measure for `CC(C)(C)NC(=O)NC(=O)COC(=O)C1(C)CC1(Cl)Cl` (centres undefined): “inactive”; for `CC(C)[C@H](NC(=O)N1c2ccccc2NC(=O)[C@@H]1C(C)C)C(=O)N[C@H](C(=O)O)c1ccccc1`: “inactive”; for `COc1ccc(-c2cc(C(=O)N(C)Cc3ccc(OC)c(OC)c3OC)c3ccccc3n2)cc1OC`: 18.4 µM (active).
In the case of `NC(=O)COC(=O)c1ccc2c(c1)C(=O)N(Cc1ccco1)C2=O`, the Potency entry was “inactive”.
Then `Cc1cc(C)c(NC(=O)c2cc3sc(Cl)cc3n2C)c(C)c1`, with “inactive”.
The same measure for `O=C(NC(=O)c1ccccc1)NC(=O)c1ccccc1`: “inactive”; for `CNC(=O)C1CC(=O)N(c2ccc(OCC(=O)Nc3ccccc3C)cc2)C1` (centres undefined): “inactive”.
For the molecule `Cc1cc(C(=O)CCl)c(C)n1CC1COc2ccccc2O1` (centres undefined), the Potency was 2.59 µM (active).
Turning to `Oc1c(C(c2ccco2)N2CCC3(CC2)OCCO3)sc2ncnn12` (centres undefined), the Potency result was “inactive”.
Then `CCC1CCCCN1C(=O)Cn1c(=O)n(CCCCCC(=O)NCc2ccccc2)c(=O)c2sccc21` (centres undefined), with 13 µM (active).
The same measure for `Cc1ccccc1-c1nc(C#N)c(NCc2ccco2)o1`: “inactive”; for `O=C(O)c1ccc(CSc2nc3cccnc3n2Cc2cccc(F)c2)cc1`: “inactive”; for `CCOCCCN(C)C1CCN(C(=O)c2oc3ccccc3c2NC(=O)COc2cccc(C)c2)CC1`: “inactive”.
As for `CC(C)c1ccc(NC(=S)NNc2ccc(Cl)c(C(=O)O)c2)cc1`, the Potency result was “inactive”.
Regarding `COc1ccc(/C=C2\SC(=S)N(CCC(=O)N3CCOCC3)C2=O)cc1OC`, the Potency result is “inactive”.
The same measure for `NC(=O)c1ncn([C@@H]2O[C@H](CNCc3cnc(N4CCOCC4)s3)[C@@H](O)[C@H]2O)n1`: “inactive”.
The same measure for `O=C(CC1Oc2ccc(Cl)cc2NC1=O)NCc1ccccc1` (centres undefined): “inactive”; for `CC1(C)CC(=O)NC=C(c2ccccc2)C1`: “inactive”; for `CC1CCCN(Cc2nc3c(c(=O)n(C)c(=O)n3C)n2CC(=O)c2ccccc2)C1` (centres undefined): 16.4 µM (active).
The same measure for `CCc1ccccc1N(C)C(=O)C1CCCN(c2ncnc3onc(-c4ccc(F)cc4)c23)C1` (centres undefined): 11.6 µM (active); for `CCOc1ccc(N/C(N)=N/c2nc(C)c(C)c(=O)[nH]2)cc1`: “inactive”.
Regarding `O=C(NCc1ccccn1)c1cc2ccccc2oc1=O`, the Potency result is “inactive”.
Take `O=C(NN=CC=Cc1ccccc1)C(O)C(O)C(=O)NN=CC=Cc1ccccc1` (centres undefined): the Potency result was “inactive”.
For the molecule `O=C(NCc1cccnc1)C12CC3CC(CC(C3)C1)C2`, the Potency entry was “inactive”.
On to `NS(=O)(=O)c1ccc(CNC(=O)c2cc(S(=O)(=O)N3CCOCC3)ccc2N2CCCC2)cc1`, for which the Potency result is “inactive”.
The same measure for `CC/C(=N\NC(=S)NC(C)C)c1ccc(OC(F)F)cc1`: 16.4 µM (active); for `CCCOc1ccc(NC(=O)CC2C(=O)N(c3ccccc3)C(=O)N2Cc2ccco2)cc1` (centres undefined): 20.6 µM (active); for `CCN(CC(=O)Nc1c(F)cccc1F)C(=O)c1cnc(C)cn1`: “inactive”.
The same measure for `COc1cccc(N2CCN(C(=O)C3CCCN(S(=O)(=O)c4cnc[nH]4)C3)CC2)c1` (centres undefined): “inactive”; for `C[C@@H]1CC2=C(C(=O)OC(C)(C)O2)[C@@H](C2CC2)O1`: “inactive”.
Regarding `COc1ccccc1NC(=O)C(C)OC(=O)CC1CCCC1` (centres undefined), the Potency result is “inactive”.
The same measure for `CCOC(=O)C1CCN(C(=O)CSc2cc(=O)n(C)c3ccccc23)CC1`: “inactive”; for `COc1ccc(/C(N)=N/OC(=O)Oc2ccccc2)cc1`: “inactive”.
The same measure for `COc1ccc(N2CCN(c3cc(C)nc4nncn34)CC2)cc1`: 16.4 µM (active).
As for `OC(Cc1ccc2ccccc2n1)c1ccc(Cl)c(Cl)c1` (centres undefined), the Potency result was “inactive”.
For the molecule `CCN(C(=O)CSc1nnc2ccccn12)C1CCS(=O)(=O)C1` (centres undefined), the Potency result was “inactive”.
Then `Cc1ccc(NC(=O)C2CCCN2C(=O)OCc2ccccc2)cc1C` (centres undefined), with “inactive”; and `O=C(COC(=O)c1ccc([N+](=O)[O-])cc1Cl)NC(=O)c1ccccc1`, with “inactive”; and `CCc1c(C)sc(NC(=O)/C=C/c2ccc3c(c2)OCO3)c1C(=O)OC`, with “inactive”.
The same measure for `COc1ccc(/C=C2/C(=O)OCc3cc(OC)c(OC)cc32)c(OC)c1`: 29.1 µM (active); for `CCCn1c(=S)[nH]c2ccc(C(F)(F)F)cc21`: “inactive”.
Take `Cc1nc(N2CCOCC2)c2c(C(=O)NCc3cccc(Cl)c3)c(C)oc2n1`: the Potency entry is “inactive”.
The same measure for `CCOc1ccc(CCNC(=O)COC(=O)c2ccc(C)c(S(=O)(=O)N3CCOCC3)c2)cc1OCC`: “inactive”; for `O=C1NC[C@H](CCCCN2CCN(CCc3ccccc3)C(=O)C2=O)N(CC2CCCCC2)C1=O`: “inactive”.
Then `O=C(CN1CCCCC1)NC(=O)Nc1ccccc1F`, with “inactive”; and `OCCNc1nc(Nc2ccc(Cl)c(Cl)c2)nc2ccccc12`, with 16.4 µM (active); and `CCCCC12CN3CC(C)(CN(C1)C3c1ccc(O)c(OC)c1)C2=O` (centres undefined), with “inactive”.
The same measure for `COc1ccc(NC(=O)C2CCCN(S(=O)(=O)c3cccc4cccnc34)C2)cc1OC` (centres undefined): “inactive”; for `COc1cccc(-n2ccn(CC(=O)NCc3ccc(C)cc3)c(=O)c2=O)c1`: “inactive”.
`C(=C\c1ccccc1)/CSc1nnc(-c2cccnc2)n1Cc1ccco1`: the Potency entry is “inactive”.
Then `Oc1c(Cl)cc(Cl)c(Cl)c1Cc1c(O)c(Cl)cc(Cl)c1Cl`, with 4.22 µM (active) and 23.1 µM (active) and 2.59 µM (active).
Consider `Cc1ccccc1S(=O)(=O)N1[C@@H](c2cccc(Cl)c2)C(C(=O)OC(C)(C)C)=CC[C@H]1c1ccc(Cl)cc1`, for which the Potency was 16.4 µM (active).
Then `CS(=O)(=O)N1CCC2(CC1)CN(Cc1ccccc1)C2`, with “inactive”; and `C/C=C(/C)C(=O)Nc1cccc(C2=NOC3(C2)C[C@@H](C(N)=O)N(C(=O)C2(C)CC2)C3)c1` (some centres undefined), with “inactive”; and `COc1ccc(S(=O)(=O)N2CCOCC2)cc1NC(=O)Cc1coc2cc(C)ccc12`, with “inactive”.
Then `COc1ccc(NC(=O)c2cc(-c3cc(OC)c(OC)c(OC)c3)nc3ccccc23)c(OC)c1`, with 8.2 µM (active); and `CC1(C)Cc2c(sc3nc(SCC(=O)NCc4ccccc4)n(-c4ccccc4)c(=O)c23)CS1`, with “inactive”.
